Measurements taken from the supplement of paper PMC10849652.
Targets with a hit are over-represented here; the source holds about 8,800 in all. About 0.5% of all pairs of compound and target were hits.

How the values were obtained:
Assay in all cases: log2 fold change, soluble protein after heating vs DMSO (PISA); higher = thermal stabilisation; K562 lysate, 10 uM; active = over 0.2 and 3.5 SD of the protein, either way, in both replicates (recomputed)
lapatinib = compound: CS(=O)(=O)CCNCc1ccc(-c2ccc3ncnc(Nc4ccc(OCc5cccc(F)c5)c(Cl)c4)c3c2)o1 [lapatinib]
How it was run: (§1)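 Dounce homogenisation of K562 pellets in PBS pH 7.4 with 1 mM MgCl2 produced a crude extract, used at 1 mg/mL protein. Exposure to 10 μM compound lasted 30 min, and aliquots were then heated for 3 min across 48°C-58°C, pooled and brought to 0.5% NP-40 at 4°C. The supernatant after 21,000xg for 90 min was quantified by TMTpro 16plex LC-MS/MS with channel sums equalised. Duplicate values are given as log-two fold change in thermal stability relative to solvent controls.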

pictilisib = compound: CS(=O)(=O)N1CCN(Cc2cc3nc(-c4cccc5[nH]ncc45)nc(N4CCOCC4)c3s2)CC1 [pictilisib]
How it was run: as §1

crizotinib = compound: C[C@@H](Oc1cc(-c2cnn(C3CCNCC3)c2)cnc1N)c1c(Cl)ccc(F)c1Cl [crizotinib]
How it was run: as §1

[1] = compound: C[C@H](C1=CC=C(C=C1)C(=O)NC2=C3C=CNC3=NC=C2)N
How it was run: as §1

duvelisib = compound: C[C@H](Nc1ncnc2nc[nH]c12)c1cc2cccc(Cl)c2c(=O)n1-c1ccccc1 [duvelisib]
How it was run: as §1

gandotinib = compound: Cc1cc(Nc2cc(CN3CCOCC3)c3nc(C)c(Cc4ccc(Cl)cc4F)n3n2)n[nH]1 [gandotinib]
How it was run: as §1

doramapimod = compound: Cc1ccc(-n2nc(C(C)(C)C)cc2NC(=O)Nc2ccc(OCCN3CCOCC3)c3ccccc23)cc1 [doramapimod]
How it was run: as §1

bafetinib = compound: Cc1ccc(NC(=O)c2ccc(CN3CC[C@H](N(C)C)C3)c(C(F)(F)F)c2)cc1Nc1nccc(-c2cncnc2)n1 [bafetinib]
How it was run: as §1

[2] = compound: Cc1cccc(CC(=O)N2CCc3c2ccc(-c2cn(C)c4ncnc(N)c24)c3F)n1
How it was run: as §1

dasatinib = compound: Cc1nc(Nc2ncc(C(=O)Nc3c(C)cccc3Cl)s2)cc(N2CCN(CCO)CC2)n1 [dasatinib]
How it was run: as §1

[3] = compound: Cn1cc(-c2ccc3c(c2)CCN3C(=O)Cc2cccc(C(F)(F)F)c2)c2c(N)ncnc21
How it was run: as §1

quisinostat = compound: Cn1cc(CNCC2CCN(c3ncc(C(=O)NO)cn3)CC2)c2ccccc21 [quisinostat]
How it was run: as §1

[4] = compound: NC(=O)Nc1cc(-c2cccc(F)c2)sc1C(=O)N[C@H]1CCCNC1
How it was run: as §1

[5] = compound: NC(=O)c1cnc(N[C@@H]2CCCC[C@@H]2N)nc1Nc1cccc(-n2nccn2)c1
How it was run: as §1

[6] = compound: NC1(c2ccc(-c3nc4ccn5c(=O)[nH]nc5c4cc3-c3ccccc3)cc2)CCC1
How it was run: as §1

tozasertib = compound: Cc1cc(Nc2cc(N3CCN(C)CC3)nc(Sc3ccc(NC(=O)C4CC4)cc3)n2)n[nH]1 [tozasertib]
How it was run: as §1

nilotinib = compound: Cc1cn(-c2cc(NC(=O)c3ccc(C)c(Nc4nccc(-c5cccnc5)n4)c3)cc(C(F)(F)F)c2)cn1 [nilotinib]
How it was run: as §1

[7] = compound: Cc1nc(Nc2n[nH]c3c2CN(C(=O)N[C@H](CN(C)C)c2ccccc2)C3(C)C)c2sccc2n1
How it was run: as §1

[8] = compound: Cc1ncc(-c2ccnc(Nc3ccc(S(C)(=O)=O)cc3)n2)n1C(C)C
How it was run: as §1

tipifarnib = compound: Cn1cncc1[C@@](N)(c1ccc(Cl)cc1)c1ccc2c(c1)c(-c1cccc(Cl)c1)cc(=O)n2C [tipifarnib]
How it was run: as §1

Measured: log2 fold change

SH3BP2 isoform 4 (UniProt P78314)
inactive: lapatinib -0.135 | crizotinib -0.021 | [1] 0.01 | duvelisib 0.053 | gandotinib -0.02 | doramapimod 0.057 | bafetinib -0.105 | [2] 0.123 | dasatinib -0.027 | [3] -0.107 | quisinostat -0.111 | [4] 0.019 | [5] 0.141 | [6] 0.048
active: pictilisib -0.41

SLC22A18 (UniProt Q96BI1)
UniProt Q96BI1, sequence (Q96BI1 whole entry, looked up): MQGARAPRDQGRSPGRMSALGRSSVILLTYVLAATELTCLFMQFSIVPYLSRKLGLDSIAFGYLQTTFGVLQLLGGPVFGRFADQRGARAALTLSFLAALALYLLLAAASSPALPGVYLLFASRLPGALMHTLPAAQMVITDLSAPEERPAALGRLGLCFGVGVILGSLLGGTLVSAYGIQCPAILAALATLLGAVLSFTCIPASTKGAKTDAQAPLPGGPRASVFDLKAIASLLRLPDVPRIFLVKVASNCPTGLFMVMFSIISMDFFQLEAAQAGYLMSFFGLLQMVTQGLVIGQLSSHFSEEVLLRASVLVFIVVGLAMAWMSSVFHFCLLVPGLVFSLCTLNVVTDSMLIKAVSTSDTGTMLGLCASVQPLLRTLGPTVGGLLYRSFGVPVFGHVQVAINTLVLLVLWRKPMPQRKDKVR
inactive: lapatinib 0.072 | pictilisib 0.026 | crizotinib -0.064 | [1] -0.094 | gandotinib 0.147 | tozasertib -0.004 | doramapimod 0.032 | bafetinib -0.001 | [2] 0.033 | quisinostat -0.027 | [4] -0.032 | [5] 0.029 | [6] 0.007

SPG11 (UniProt Q96JI7)
UniProt Q96JI7, sequence (Q96JI7 whole entry, looked up): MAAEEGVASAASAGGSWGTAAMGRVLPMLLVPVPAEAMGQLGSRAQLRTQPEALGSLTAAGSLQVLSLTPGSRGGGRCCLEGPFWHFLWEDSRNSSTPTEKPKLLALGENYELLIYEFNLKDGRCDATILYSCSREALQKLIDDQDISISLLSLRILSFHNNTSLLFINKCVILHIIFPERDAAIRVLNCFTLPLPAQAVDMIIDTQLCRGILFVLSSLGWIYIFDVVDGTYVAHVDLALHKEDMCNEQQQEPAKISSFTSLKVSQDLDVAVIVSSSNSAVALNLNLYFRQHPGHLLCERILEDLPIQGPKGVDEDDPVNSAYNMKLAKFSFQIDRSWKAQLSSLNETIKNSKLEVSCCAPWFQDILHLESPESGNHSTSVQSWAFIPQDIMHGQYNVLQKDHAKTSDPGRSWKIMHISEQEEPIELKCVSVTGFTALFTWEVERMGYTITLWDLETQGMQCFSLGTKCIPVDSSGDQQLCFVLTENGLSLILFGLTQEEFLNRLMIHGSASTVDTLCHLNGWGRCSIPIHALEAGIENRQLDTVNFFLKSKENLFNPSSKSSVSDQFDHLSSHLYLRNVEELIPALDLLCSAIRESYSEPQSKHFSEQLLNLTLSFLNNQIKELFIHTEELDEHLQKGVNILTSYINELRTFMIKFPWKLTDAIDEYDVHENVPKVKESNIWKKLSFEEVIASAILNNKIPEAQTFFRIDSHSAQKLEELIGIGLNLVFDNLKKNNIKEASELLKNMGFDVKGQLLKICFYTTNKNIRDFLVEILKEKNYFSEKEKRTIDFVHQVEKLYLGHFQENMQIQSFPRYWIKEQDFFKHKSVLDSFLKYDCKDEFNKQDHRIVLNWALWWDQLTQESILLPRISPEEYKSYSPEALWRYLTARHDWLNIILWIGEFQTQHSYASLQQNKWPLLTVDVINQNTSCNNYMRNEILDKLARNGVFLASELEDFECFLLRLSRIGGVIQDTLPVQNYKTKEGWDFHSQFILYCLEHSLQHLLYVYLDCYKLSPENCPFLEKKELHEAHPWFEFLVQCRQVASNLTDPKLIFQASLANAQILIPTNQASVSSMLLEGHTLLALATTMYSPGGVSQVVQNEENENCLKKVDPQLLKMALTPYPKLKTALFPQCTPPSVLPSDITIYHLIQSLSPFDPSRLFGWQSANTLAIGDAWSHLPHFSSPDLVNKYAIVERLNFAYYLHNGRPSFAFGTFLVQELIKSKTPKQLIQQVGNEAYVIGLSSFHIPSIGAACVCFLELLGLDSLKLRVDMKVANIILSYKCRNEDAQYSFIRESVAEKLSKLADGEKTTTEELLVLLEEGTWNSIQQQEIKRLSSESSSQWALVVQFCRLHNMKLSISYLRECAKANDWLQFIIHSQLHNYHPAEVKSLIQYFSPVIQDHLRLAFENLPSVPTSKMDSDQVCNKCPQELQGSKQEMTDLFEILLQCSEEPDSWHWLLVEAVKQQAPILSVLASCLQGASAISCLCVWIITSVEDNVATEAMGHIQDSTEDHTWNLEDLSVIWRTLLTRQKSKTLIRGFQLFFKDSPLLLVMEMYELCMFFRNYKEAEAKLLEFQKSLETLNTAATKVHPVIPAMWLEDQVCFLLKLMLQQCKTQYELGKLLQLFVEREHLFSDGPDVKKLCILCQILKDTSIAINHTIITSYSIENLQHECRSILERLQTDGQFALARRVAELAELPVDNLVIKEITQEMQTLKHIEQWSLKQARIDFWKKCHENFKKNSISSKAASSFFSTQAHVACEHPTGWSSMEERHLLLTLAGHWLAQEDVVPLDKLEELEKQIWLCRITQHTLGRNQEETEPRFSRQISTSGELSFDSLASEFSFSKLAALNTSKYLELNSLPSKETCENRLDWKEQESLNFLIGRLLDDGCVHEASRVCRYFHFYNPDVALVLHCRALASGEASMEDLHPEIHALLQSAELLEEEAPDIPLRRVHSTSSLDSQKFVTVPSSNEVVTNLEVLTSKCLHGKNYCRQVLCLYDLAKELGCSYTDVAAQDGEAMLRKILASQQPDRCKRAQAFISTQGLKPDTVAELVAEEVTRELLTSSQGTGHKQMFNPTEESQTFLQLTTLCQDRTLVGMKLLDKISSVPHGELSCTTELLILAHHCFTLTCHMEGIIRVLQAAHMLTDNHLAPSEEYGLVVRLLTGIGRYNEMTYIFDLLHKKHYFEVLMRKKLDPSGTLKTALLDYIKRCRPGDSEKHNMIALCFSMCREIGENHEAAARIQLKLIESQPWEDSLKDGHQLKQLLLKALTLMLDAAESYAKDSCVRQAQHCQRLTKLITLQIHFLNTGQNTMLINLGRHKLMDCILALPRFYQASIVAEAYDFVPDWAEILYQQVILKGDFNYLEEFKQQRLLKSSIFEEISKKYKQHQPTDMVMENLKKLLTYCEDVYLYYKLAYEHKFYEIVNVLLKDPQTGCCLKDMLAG
inactive: lapatinib -0.163 | pictilisib -0.021 | crizotinib -0.102 | [1] -0.049 | duvelisib 0.048 | gandotinib 0 | tozasertib 0.047 | doramapimod 0.024 | bafetinib 0.138 | [2] -0.009 | nilotinib -0.024 | [7] 0.026 | dasatinib -0.052 | [8] 0.026 | [3] 0.025 | quisinostat -0.048 | tipifarnib -0.007 | [4] -0.017 | [5] 0.05 | [6] -0.046

STK3 isoform 2 (UniProt Q13188)
inactive: lapatinib -0.045 | pictilisib 0.02 | crizotinib 0.299 | [1] -0.029 | duvelisib -0.058 | tozasertib 0.224 | doramapimod -0.035 | bafetinib 0.001 | [2] 0.122 | nilotinib 0.015 | [7] 0.274 | dasatinib 0.132 | [8] 0.179 | [3] 0.276 | quisinostat -0.077 | tipifarnib -0.014 | [5] 0.108 | [6] -0.01
active: gandotinib 0.468

STMN3 (UniProt Q9NZ72)
UniProt Q9NZ72, sequence (Q9NZ72 whole entry, looked up): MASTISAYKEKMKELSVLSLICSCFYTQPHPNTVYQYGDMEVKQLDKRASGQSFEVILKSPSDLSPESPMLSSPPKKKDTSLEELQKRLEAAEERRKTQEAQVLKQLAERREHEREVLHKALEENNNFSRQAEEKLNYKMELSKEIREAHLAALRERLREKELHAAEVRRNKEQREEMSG
inactive: lapatinib -0.017 | pictilisib -0.08 | crizotinib 0.009 | duvelisib -0.023 | tozasertib -0.023 | doramapimod -0.003 | bafetinib 0.041 | nilotinib -0.068 | [7] 0.218 | dasatinib 0.035 | [8] -0.041 | [3] -0.032 | quisinostat 0.006 | tipifarnib 0.176 | [4] -0.022 | [5] -0.006 | [6] 0.052

SMYD3 (UniProt Q9H7B4)
UniProt Q9H7B4, sequence (Q9H7B4 whole entry, looked up): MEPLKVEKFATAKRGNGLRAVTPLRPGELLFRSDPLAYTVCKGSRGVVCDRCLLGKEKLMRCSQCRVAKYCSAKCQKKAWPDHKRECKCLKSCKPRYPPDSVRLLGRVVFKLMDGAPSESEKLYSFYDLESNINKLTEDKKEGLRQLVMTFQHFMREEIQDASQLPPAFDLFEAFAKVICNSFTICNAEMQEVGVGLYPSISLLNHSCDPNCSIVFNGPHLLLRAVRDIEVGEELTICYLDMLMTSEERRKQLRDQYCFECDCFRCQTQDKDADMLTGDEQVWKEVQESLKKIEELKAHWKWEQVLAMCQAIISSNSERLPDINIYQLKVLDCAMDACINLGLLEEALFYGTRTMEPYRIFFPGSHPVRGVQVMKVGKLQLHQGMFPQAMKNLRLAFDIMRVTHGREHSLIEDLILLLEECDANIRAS
inactive: lapatinib 0.017 | pictilisib -0.018 | crizotinib -0.146 | duvelisib 0.062 | tozasertib 0.023 | doramapimod 0.053 | bafetinib -0.062 | nilotinib 0.004 | [7] 0.022 | dasatinib -0.101 | [8] 0.01 | [3] -0.029 | quisinostat -0.056 | tipifarnib 0.031 | [4] 0.038 | [5] 0.036 | [6] -0.051

TARDBP (UniProt Q13148)
active: tipifarnib -0.554
inactive: lapatinib 0.002 | pictilisib 0.145 | crizotinib 0.018 | [1] 0.005 | duvelisib -0.045 | gandotinib 0.115 | tozasertib 0.022 | doramapimod 0.282 | bafetinib -0.055 | [2] 0.044 | nilotinib -0.146 | [7] -0.079 | dasatinib -0.005 | [8] -0.051 | [3] 0.007 | quisinostat -0.087 | [4] 0.136 | [5] 0.021 | [6] 0.027

SOX5 (UniProt P35711)
inactive: lapatinib 0.137 | pictilisib -0.019 | crizotinib 0.006 | [1] 0.007 | duvelisib -0.073 | gandotinib 0.06 | tozasertib -0.017 | doramapimod 0.026 | bafetinib -0.235 | [2] 0.007 | dasatinib -0.035 | [3] -0.095 | quisinostat 0.027 | [4] -0.03 | [5] -0.186 | [6] -0.004

SMC1B isoform 3 (UniProt Q8NDV3)
inactive: lapatinib 0 | pictilisib -0.037 | crizotinib -0.019 | duvelisib 0.015 | tozasertib 0.26 | doramapimod -0.036 | bafetinib -0.093 | nilotinib 0.022 | [7] -0.041 | dasatinib -0.004 | [8] 0.023 | [3] 0.016 | quisinostat 0.004 | tipifarnib 0.008 | [4] -0.014 | [5] -0.005 | [6] -0.055

SRP54 (UniProt P61011)
inactive: lapatinib 0.021 | pictilisib -0.021 | crizotinib 0.019 | [1] -0.035 | duvelisib -0.024 | gandotinib 0.039 | tozasertib -0.004 | doramapimod 0.041 | bafetinib -0.029 | [2] 0.04 | nilotinib 0.039 | [7] 0.006 | dasatinib -0.021 | [8] 0 | [3] 0.034 | quisinostat 0.048 | tipifarnib -0.047 | [4] -0.001 | [5] -0.013 | [6] -0.015

SIX5 (UniProt Q8N196)
UniProt Q8N196, sequence (Q8N196 whole entry, looked up): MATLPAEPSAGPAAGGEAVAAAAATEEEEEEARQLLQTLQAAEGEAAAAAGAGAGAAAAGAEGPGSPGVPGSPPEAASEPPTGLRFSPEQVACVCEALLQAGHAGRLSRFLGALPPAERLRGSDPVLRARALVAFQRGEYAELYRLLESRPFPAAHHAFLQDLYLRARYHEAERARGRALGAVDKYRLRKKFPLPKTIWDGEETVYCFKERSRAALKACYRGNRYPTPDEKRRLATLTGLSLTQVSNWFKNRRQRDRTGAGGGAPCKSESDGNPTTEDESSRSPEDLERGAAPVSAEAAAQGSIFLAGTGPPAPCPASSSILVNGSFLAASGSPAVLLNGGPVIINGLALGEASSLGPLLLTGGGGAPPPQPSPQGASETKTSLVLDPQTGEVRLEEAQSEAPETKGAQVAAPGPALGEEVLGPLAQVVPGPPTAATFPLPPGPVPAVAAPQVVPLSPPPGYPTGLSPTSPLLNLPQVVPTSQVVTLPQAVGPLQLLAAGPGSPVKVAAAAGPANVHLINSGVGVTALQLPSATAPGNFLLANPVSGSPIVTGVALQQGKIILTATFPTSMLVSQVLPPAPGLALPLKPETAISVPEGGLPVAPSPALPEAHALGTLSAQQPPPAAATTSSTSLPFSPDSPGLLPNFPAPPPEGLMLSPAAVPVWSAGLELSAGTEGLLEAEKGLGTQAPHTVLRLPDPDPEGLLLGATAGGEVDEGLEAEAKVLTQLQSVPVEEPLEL
active: gandotinib -0.48
inactive: lapatinib -0.105 | pictilisib 0.015 | crizotinib -0.075 | [1] 0.22 | duvelisib 0.039 | doramapimod 0.143 | bafetinib -0.009 | [2] -0.306 | nilotinib 0.06 | [7] -0.05 | dasatinib 0.02 | [8] 0.074 | [3] -0.064 | quisinostat -0.141 | tipifarnib 0.02 | [4] 0.08 | [5] 0.092 | [6] -0.025

SYNRG (UniProt Q9UMZ2)
inactive: lapatinib 0.022 | pictilisib -0.016 | crizotinib 0.016 | [1] 0.043 | duvelisib -0.041 | gandotinib -0.037 | tozasertib 0.024 | doramapimod -0.023 | bafetinib -0.032 | [2] -0.044 | nilotinib -0.007 | [7] 0.012 | dasatinib 0.009 | [8] 0.036 | [3] 0.001 | quisinostat 0.021 | tipifarnib -0.025 | [4] 0.018 | [5] 0.026 | [6] -0.079

SSX5 isoform 2 (UniProt O60225)
UniProt O60225, sequence (O60225 whole entry, looked up): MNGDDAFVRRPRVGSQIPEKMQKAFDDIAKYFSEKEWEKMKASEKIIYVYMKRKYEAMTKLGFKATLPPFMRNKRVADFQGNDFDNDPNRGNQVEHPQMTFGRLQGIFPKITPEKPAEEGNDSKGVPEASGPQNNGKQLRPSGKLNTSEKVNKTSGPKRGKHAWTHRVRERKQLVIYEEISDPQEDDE
inactive: lapatinib 0.042 | pictilisib 0.082 | [1] -0.476 | gandotinib 0.092 | tozasertib 0.085 | bafetinib -0.04 | [2] 0.183 | nilotinib 0.008 | [7] -0.018 | [8] 0.064 | tipifarnib 0.061 | [5] 0.026 | [6] 0.15

TAOK2 isoform 2 (UniProt Q9UL54)
inactive: nilotinib 0.109 | [7] 0.013 | [8] -0.01 | tipifarnib 0.031

SLC35A3 isoform 2 (UniProt Q9Y2D2)
UniProt Q9Y2D2, sequence (Q9Y2D2 whole entry, looked up): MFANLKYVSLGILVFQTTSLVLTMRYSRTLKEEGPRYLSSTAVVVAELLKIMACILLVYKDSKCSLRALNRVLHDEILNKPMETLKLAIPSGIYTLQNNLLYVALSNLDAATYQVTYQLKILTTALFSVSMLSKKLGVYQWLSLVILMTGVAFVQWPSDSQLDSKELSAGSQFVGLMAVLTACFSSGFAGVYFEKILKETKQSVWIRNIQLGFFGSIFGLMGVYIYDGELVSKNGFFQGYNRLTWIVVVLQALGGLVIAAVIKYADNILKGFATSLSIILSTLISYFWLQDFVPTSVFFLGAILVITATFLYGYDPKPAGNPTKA
inactive: lapatinib -0.097 | crizotinib -0.267 | gandotinib 0.215 | tozasertib 0.032 | doramapimod 0.095 | [2] 0.332 | nilotinib 0.02 | [7] -0.001 | [8] -0.049 | quisinostat -0.241 | tipifarnib 0.069 | [4] 0 | [5] 0.019 | [6] 0.056
active: [1] -1.02

SKP2 (UniProt Q13309)
inactive: lapatinib -0.275 | crizotinib -0.159 | [1] -0.098 | duvelisib -0.024 | gandotinib -0.075 | tozasertib -0.096 | doramapimod -0.024 | [2] 0.104 | nilotinib 0.047 | [7] -0.044 | dasatinib -0.004 | [8] 0.003 | [3] 0.045 | quisinostat -0.193 | tipifarnib -0.035 | [4] 0.295 | [5] -0.015 | [6] -0.044

STAR (UniProt P49675)
UniProt P49675, sequence (P49675 whole entry, looked up): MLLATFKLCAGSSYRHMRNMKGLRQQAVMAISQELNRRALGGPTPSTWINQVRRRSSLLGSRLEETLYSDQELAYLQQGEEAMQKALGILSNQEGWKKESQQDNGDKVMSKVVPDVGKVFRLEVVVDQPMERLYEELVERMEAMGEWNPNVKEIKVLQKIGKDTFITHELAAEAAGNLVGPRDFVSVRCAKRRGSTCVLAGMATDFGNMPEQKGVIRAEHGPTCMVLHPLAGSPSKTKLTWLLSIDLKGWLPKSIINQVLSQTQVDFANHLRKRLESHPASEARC
inactive: crizotinib -0.123 | [1] 0.117 | duvelisib 0.017 | gandotinib 0.156 | tozasertib 0.063 | doramapimod 0.019 | [2] 0.142 | nilotinib 0.037 | [7] -0.092 | dasatinib 0.046 | [8] -0.019 | [3] 0.011 | quisinostat -0.041 | tipifarnib 0.203 | [4] -0.135 | [6] -0.146

SLU7 (UniProt O95391)
inactive: pictilisib 0.006 | crizotinib 0.054 | [1] -0.187 | duvelisib 0.06 | gandotinib 0.255 | tozasertib 0.028 | doramapimod -0.099 | bafetinib -0.267 | nilotinib -0.052 | [7] 0.045 | dasatinib -0.025 | [8] 0.047 | [3] 0.013 | quisinostat 0.244 | tipifarnib -0.029 | [4] 0.086 | [6] 0.016
active: [2] 0.367
